# Measurements from PubChem BioAssay (Tox21).
# “And” between values parts separate entries of the source, which are not always exact repeats. Equal entries are not always repeated. Records with an inconclusive call do not appear. Where a call stands in place of a potency, no number is given. Where a structure was tested more than once in an assay, its records may differ in their call. The source made the active and inactive calls. Unless noted, calls come from the whole dose curve; as a rule, active = well fitted curve in the direction sought with a large enough effect in the repeat runs; inconclusive = weak or mixed curves; inactive = no such curve, though single readings can be large; an effect the other way counts as inactive or inconclusive.
# Assays:
# [1] = Human pregnane X receptor (PXR) small molecule agonists, qHTS cell viability counter screen (AID 1346977); note: nearly all actives have a fitted effect of over 50% in size
# Method in brief: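 Fluorescence read-out (CellTiter-Fluor) of viability in PXR-Luc HepG2 cells, multiplexed with the luciferase agonist read. Compounds in DMSO added after 5hr plating; 24hr total exposure at 37C, 5% CO2.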
# [2] = Caspase-3/7 induction in HepG2 cells by small molecules, qHTS assay (AID 1346978); note: nearly all actives have a fitted effect of over 15% in size
# Method in brief: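 Caspase-3/7 induction was measured by Caspase-Glo 3/7 luminescence (30 min, room temperature) after a 17 hr compound exposure of wild-type HepG2 cells seeded at 2,000 per well and pre-incubated 5 hr.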
# [3] = Caspase-3/7 induction in CHO-K1 cells by small molecules, qHTS cell viability counter screen (AID 1346979); note: nearly all actives have a fitted effect of over 35% in size
# Method in brief: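 CHO-K1 wt, 1,500 cells/well; 5hr pre-incubation 37C/5% CO2; compound pin transfer (DMSO); 16hr exposure; CellTiter-Fluor added, 1hr, fluorescence read.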
# [4] = Caspase-3/7 induction in CHO-K1 cells by small molecules, qHTS assay (AID 1346980); note: nearly all actives have a fitted effect of over 15% in size
# Method in brief: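 Luminescent Caspase-Glo 3/7 read (30min, room temperature) quantified apoptosis induction. Cells were wild-type CHO-K1, treated with compound for 17hr at 37 C and 5% CO2.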
# [5] = Caspase-3/7 induction in HepG2 cells by small molecules, qHTS cell viability counter screen (AID 1346981); note: series mostly up to about 92 µM; nearly all actives have a fitted effect of over 30% in size
# Method in brief: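 Wild-type HepG2 cells, 2,000/well, settled 5 hr at 37 C, 5% CO2 before compound addition. Viability read by CellTiter-Fluor fluorescence, reagent added after 16 hr compound exposure, then 1 hr at 37C, in the same wells as the caspase read.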
# [6] = molecular target: Nuclear receptor subfamily 1 group I member 2 (Homo sapiens) (UniProt O75469); assay: Human pregnane X receptor (PXR) small molecule agonists, qHTS assay (AID 1346982); note: nearly all actives have a fitted effect of over 35% in size; note: potency is the fitted concentration of half-maximal effect
# Method in brief: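 PXR-Luc HepG2 reporter cells (CYP3A4-driven luciferase) in 5% charcoal-stripped FBS medium, plated 5 h before compound addition, then treated 24 h at 37C. Luciferase read by ONE-Glo luminescence after 30 min at room temperature.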
# [7] = molecular target: Acetylcholinesterase (Homo sapiens) (UniProt P22303); assay: Acetylcholinesterase (AChE) small molecule antagonists: colormetric cell-based qHTS assay (AID 1347395; calls by dose curve; note: nearly all actives have a fitted effect of over 30% in size; note: potency is the fitted concentration of half-maximal effect)
# Method in brief: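 SH-SY5Y cells; cpd 30 min 37 C; + DTNB/acetylthiocholine, 90 min 37 C; colorimetric thiocholine read; qHTS.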
# [8] = molecular target: Acetylcholinesterase (Homo sapiens) (UniProt P22303); assay: Acetylcholinesterase (AChE) small molecule antagonists: enzyme-based qHTS assay (AID 1347397; calls by dose curve; note: nearly all actives have a fitted effect of over 55% in size); details: Potency: AChE enzyme activity inhibition; outcome: AChE enzyme activity inhibition
# Method in brief: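 Absorbance-based detection of thiocholine with DTNB served as the read-out. Recombinant human AChE was exposed to compound for 30 min at RT before a 10 min RT incubation with acetylthiocholine.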
# [9] = molecular target: Acetylcholinesterase (Homo sapiens) (UniProt P22303); assay: Acetylcholinesterase (AChE) small molecule antagonists: fluorescence cell-based qHTS assay (AID 1347398; calls by dose curve; note: nearly all actives have a fitted effect of over 50% in size); details: Potency: AChE activity; outcome: AChE activity
# Method in brief: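 Fluorimetric cell-based assay: intact SH-SY5Y cells, 30 min compound preincubation at 37 C, acetylthiocholine substrate with thiol probe Thiolite Green, 40 min RT development, fluorescence 490/520 nm.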
# [10] = molecular target: Acetylcholinesterase (Homo sapiens) (UniProt P22303); assay: Acetylcholinesterase (AChE) small molecule antagonists: enzyme-based qHTS assay with human liver microsomes (AID 1347399; calls by dose curve; note: nearly all actives have a fitted effect of over 60% in size); details: Potency: qHTS inhibition; outcome: qHTS inhibition
# Method in brief: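 Recombinant human AChE (50 mU/mL in the enzyme mix) and human liver microsomes (0.25 mg/mL final) were preincubated with compound and NADPH (0.25 mg/mL final) for 30 min at 37 C. Acetylthiocholine/DTNB was then added; thiocholine was read colorimetrically after 10 min at room temperature.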
# [11] = molecular target: Cytochrome P450 2D6 (Homo sapiens) (UniProt P10635); assay: Cytochrome P450 Family 2 Subfamily D Member 6 (CYP2D6) small molecule antagonists: luciferase reporter qHTS assay (AID 1671196); note: nearly all actives have a fitted effect of over 50% in size; note: potency is the fitted concentration of half-maximal effect
# Method in brief: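 Cell-free P450-Glo system: CYP2D6 with proluciferin substrate was pre-incubated with compound for 10 min, then reacted with NADPH regeneration for 1 h at room temperature. Luciferin product was detected after 20 min, and data were reported as relative luminescence units.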
# [12] = molecular target: Cytochrome P450 2C19 (Homo sapiens) (UniProt P33261); assay: Cytochrome P450 Family 2 Subfamily C Member 19 (CYP2C19) small molecule antagonists: luciferase reporter qHTS assay (AID 1671197); note: nearly all actives have a fitted effect of over 65% in size; note: potency is the fitted concentration of half-maximal effect
# Method in brief: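 P450-Glo CYP2C19 screening system; proluciferin substrate; DMSO compound stocks; 10 min RT preincubation; NADPH regeneration, 1 h at 37C; luciferin detection reagent, 20 min RT; luminescence as RLU.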
# [13] = molecular target: Cytochrome P450 2C9 (Homo sapiens) (UniProt P11712); assay: Cytochrome P450 Family 2 Subfamily C Member 9 (CYP2C9) small molecule antagonists: luciferase reporter qHTS assay (AID 1671198); note: nearly all actives have a fitted effect of over 50% in size; note: potency is the fitted concentration of half-maximal effect
# Method in brief: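 Enzyme-substrate mix preincubated with compound 10 min at room temperature; reaction started with NADPH regeneration solution, 1 h 37C. Luminescent luciferin product read after 20 min detection reagent.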
# [14] = molecular target: Cytochrome P450 1A2 (Homo sapiens) (UniProt P05177); assay: Cytochrome P450 Family 1 Subfamily A Member 2 (CYP1A2) small molecule antagonists: luciferase reporter qHTS assay (AID 1671199); note: nearly all actives have a fitted effect of over 50% in size; note: potency is the fitted concentration of half-maximal effect
# Method in brief: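 P450-Glo CYP1A2 enzyme–proluciferin substrate mix with compound 10 min at room temperature, then NADPH regeneration 1 h at room temperature. Luciferin detection reagent added, luminescence read after 20 min; furafylline positive control.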
# [15] = molecular target: Voltage-gated inwardly rectifying potassium channel KCNH2 (Homo sapiens) (UniProt Q12809); assay: Human Ether-a-go-go-Related Gene (hERG) channel small molecule antagonists: fluorescence cell-based qHTS assay (AID 1671200)
# Method in brief: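 Read-out: thallium influx as a surrogate for potassium, tracked as fluorescence (480 nm ex/540 nm em) every second for 2 min after Stimulus Buffer addition in dye-loaded hERG-U2OS cells.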
# [16] = molecular target: Nuclear receptor subfamily 1 group I member 2 (Rattus norvegicus) (UniProt Q9R1A7); assay: Rat pregnane X receptor (rPXR) activation by small molecules, qHTS assay (AID 1346983); details: rPXR luciferase reporter cells, One-Glo luminescence, 24 h; stronger effect = higher value; note: nearly all actives have a fitted effect of over 20% in size
# Method in brief: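 Luminescent readout (One-Glo luciferase, 30 min room temperature) followed 24 hr compound treatment at 37 C of rPXR cells plated 2,000 per well and preincubated 5hr; qHTS format with compounds delivered in DMSO.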
# [17] = molecular target: Nuclear receptor subfamily 1 group I member 2 (Homo sapiens) (UniProt O75469); assay: CYP3A4 induction through human pregnane X receptor (PXR) by small molecules, qHTS assay (AID 1346984); note: nearly all actives have a fitted effect of over 40% in size; note: potency is the fitted concentration of half-maximal effect
# Method in brief: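 DPX-2 HepG2 cells carrying a PXR response element and CYP3A4-promoter luciferase construct, treated with compounds 24 hr at 37C. Then P450-Glo CYP3A4 Luciferin-IPA substrate (3uM final) for 3 hr at 37C, One-Glo added, luminescence read.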
# [18] = molecular target: Nuclear receptor subfamily 1 group I member 2 (Homo sapiens) (UniProt O75469); assay: Human pregnane X receptor (PXR) activation by small molecules, qHTS assay (AID 1346985); note: nearly all actives have a fitted effect of over 40% in size
# Method in brief: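 DPX-2 cells (HepG2 co-transfected with a PXR response element and a CYP3A4-promoter luciferase construct) were seeded at 2,000 per well, rested 5 hr at 37C, then exposed to DMSO-dissolved compounds for 24 hr. Activation was read as luciferase luminescence.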
# [19] = molecular target: Cytochrome P450 3A4 (Homo sapiens) (UniProt P08684); assay: Cytochrome P450 Family 3 Subfamily A Member 4 (CYP3A4) small molecule antagonists: luciferase reporter qHTS assay (AID 1671201)
# Method in brief: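 Luminescent readout (RLU) proportional to CYP3A4 activity, from luciferin generated off a proluciferin substrate. Enzyme–substrate mix plus compound 10 min at room temp, NADPH regeneration 1 h, detection reagent 20 min.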
# Chain of Voltage-gated inwardly rectifying potassium channel KCNH2 (Homo sapiens) (Q12809 whole entry, looked up): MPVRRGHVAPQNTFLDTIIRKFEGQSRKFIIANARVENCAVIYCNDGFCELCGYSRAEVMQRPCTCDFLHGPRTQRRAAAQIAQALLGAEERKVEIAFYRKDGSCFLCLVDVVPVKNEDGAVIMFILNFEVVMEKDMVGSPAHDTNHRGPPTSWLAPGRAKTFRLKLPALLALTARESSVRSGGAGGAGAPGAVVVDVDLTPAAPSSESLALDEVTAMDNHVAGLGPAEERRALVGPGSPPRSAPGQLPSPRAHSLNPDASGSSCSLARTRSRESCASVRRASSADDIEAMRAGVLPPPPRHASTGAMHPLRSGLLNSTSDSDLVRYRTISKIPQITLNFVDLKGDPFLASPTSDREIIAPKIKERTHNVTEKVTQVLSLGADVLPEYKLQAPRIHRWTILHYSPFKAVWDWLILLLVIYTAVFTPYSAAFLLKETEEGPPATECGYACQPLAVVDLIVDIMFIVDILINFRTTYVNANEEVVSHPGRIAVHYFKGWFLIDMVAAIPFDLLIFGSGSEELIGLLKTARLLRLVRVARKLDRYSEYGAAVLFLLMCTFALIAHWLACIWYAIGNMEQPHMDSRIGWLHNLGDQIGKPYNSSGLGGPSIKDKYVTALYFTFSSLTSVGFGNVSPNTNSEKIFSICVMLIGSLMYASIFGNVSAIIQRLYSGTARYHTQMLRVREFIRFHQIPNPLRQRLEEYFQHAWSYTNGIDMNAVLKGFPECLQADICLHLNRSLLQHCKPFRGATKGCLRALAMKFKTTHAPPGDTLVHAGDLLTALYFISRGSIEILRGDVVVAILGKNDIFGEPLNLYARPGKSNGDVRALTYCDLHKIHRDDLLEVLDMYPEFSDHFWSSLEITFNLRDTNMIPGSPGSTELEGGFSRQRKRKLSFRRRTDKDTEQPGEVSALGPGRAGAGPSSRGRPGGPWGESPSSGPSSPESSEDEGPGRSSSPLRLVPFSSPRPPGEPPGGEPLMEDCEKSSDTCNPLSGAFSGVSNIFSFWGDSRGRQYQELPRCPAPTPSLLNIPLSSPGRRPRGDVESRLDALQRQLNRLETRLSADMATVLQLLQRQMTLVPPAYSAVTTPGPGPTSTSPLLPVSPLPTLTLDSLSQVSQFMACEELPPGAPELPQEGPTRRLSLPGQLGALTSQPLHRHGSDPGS
# Chain of Acetylcholinesterase (Homo sapiens) (P22303 whole entry, looked up): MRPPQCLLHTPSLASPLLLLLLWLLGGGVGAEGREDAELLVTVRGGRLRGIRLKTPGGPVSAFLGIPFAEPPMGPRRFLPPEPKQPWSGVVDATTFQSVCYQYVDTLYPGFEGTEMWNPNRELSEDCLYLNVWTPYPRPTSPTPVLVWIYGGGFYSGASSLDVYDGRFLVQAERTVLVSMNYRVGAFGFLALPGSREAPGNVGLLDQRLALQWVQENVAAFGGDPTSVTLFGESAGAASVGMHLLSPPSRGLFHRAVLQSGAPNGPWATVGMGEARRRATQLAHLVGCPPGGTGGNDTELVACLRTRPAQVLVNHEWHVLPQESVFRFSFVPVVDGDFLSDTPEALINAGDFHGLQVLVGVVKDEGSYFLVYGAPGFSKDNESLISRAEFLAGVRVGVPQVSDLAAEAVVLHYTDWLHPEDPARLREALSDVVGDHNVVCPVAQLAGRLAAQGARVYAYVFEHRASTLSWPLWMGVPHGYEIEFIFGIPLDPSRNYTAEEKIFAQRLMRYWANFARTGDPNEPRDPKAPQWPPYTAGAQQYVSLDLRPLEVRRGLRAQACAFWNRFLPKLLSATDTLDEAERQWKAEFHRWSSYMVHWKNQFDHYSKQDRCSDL
# Chain of Cytochrome P450 2D6 (Homo sapiens) (P10635 whole entry, looked up): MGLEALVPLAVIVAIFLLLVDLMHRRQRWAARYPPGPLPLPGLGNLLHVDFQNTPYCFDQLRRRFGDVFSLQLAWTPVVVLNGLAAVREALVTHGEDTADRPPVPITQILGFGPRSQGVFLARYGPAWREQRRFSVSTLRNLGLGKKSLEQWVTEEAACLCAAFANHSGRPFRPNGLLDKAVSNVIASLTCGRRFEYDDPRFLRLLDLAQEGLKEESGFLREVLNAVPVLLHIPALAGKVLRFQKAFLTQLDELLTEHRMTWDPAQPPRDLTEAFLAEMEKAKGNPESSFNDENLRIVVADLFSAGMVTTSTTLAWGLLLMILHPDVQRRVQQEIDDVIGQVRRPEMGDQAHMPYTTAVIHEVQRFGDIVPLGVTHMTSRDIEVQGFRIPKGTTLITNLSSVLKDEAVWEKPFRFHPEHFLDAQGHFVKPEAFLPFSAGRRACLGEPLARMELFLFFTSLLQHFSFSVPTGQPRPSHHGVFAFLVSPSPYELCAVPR
# Chain of Nuclear receptor subfamily 1 group I member 2 (Rattus norvegicus) (Q9R1A7 whole entry, looked up): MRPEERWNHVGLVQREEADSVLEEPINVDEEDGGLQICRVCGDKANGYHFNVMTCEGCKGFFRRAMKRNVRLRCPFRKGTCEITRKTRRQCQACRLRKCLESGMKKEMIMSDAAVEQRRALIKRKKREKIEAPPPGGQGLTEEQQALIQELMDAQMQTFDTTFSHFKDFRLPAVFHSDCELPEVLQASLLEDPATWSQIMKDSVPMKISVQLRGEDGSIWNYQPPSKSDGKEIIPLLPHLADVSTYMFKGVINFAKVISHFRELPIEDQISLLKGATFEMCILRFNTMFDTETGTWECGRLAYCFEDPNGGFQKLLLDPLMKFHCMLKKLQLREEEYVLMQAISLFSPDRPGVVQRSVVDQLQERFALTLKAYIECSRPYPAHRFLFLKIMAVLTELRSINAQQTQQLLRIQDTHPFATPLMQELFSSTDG
# Chain of Cytochrome P450 2C19 (Homo sapiens) (P33261 whole entry, looked up): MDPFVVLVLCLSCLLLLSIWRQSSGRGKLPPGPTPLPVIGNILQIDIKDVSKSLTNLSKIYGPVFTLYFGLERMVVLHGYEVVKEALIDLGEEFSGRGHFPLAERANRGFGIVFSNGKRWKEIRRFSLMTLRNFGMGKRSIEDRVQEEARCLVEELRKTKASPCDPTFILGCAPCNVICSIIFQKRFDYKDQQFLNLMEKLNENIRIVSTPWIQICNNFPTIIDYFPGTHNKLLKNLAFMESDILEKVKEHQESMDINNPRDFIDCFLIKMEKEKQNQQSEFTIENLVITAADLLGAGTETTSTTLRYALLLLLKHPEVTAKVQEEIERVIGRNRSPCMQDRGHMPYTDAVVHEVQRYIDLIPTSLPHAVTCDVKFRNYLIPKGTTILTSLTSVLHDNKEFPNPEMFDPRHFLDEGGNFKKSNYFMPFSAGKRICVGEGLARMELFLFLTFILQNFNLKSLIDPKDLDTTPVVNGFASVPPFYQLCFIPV
# Chain of Cytochrome P450 2C9 (Homo sapiens) (P11712 whole entry, looked up): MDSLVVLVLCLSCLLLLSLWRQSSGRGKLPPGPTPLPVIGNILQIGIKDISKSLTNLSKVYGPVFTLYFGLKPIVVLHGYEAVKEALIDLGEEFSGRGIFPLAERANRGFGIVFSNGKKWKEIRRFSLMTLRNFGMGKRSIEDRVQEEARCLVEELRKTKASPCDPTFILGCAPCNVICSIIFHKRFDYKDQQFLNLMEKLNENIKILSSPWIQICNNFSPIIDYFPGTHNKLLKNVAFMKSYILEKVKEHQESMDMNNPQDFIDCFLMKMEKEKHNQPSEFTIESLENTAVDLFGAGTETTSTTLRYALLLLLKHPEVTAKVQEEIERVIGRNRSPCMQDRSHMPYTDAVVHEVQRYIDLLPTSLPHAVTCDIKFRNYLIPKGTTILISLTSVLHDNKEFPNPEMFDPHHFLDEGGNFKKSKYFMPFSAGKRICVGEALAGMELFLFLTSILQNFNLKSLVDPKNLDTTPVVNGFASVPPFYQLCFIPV
# Chain of Cytochrome P450 3A4 (Homo sapiens) (P08684 whole entry, looked up): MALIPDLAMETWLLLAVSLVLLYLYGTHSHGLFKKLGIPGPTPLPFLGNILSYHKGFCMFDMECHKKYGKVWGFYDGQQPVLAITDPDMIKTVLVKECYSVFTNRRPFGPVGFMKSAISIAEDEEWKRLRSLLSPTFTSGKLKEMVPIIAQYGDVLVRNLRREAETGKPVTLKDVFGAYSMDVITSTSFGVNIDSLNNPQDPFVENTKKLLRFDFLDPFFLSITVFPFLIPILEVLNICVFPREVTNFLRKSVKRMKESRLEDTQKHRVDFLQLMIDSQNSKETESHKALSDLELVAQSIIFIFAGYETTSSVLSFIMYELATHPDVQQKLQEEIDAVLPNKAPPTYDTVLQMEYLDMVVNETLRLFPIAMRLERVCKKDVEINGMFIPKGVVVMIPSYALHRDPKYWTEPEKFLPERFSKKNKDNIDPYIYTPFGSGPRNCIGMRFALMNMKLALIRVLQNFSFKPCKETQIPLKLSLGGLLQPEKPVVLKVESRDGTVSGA
# Chain of Nuclear receptor subfamily 1 group I member 2 (Homo sapiens) (O75469 whole entry, looked up): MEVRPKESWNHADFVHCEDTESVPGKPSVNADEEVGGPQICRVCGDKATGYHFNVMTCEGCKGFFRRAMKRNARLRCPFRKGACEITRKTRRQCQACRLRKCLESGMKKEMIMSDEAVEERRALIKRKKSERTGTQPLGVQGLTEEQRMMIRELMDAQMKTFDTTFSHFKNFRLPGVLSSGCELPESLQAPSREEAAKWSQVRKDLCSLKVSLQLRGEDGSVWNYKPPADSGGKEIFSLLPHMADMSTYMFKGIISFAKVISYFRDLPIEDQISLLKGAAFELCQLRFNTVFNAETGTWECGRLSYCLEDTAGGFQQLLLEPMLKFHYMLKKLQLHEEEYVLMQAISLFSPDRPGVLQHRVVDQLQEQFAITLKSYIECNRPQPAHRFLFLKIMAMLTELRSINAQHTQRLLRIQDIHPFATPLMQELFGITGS
Compound,Potency [1],outcome [2],Potency [3],outcome [4],Potency [5],Potency [6],Potency [7],Potency [8],Potency [9],Potency [10],Potency [11],Potency [12],Potency [13],Potency [14],Potency [15],max activation [16],Potency [17],Potency [18],Potency [19]
OP(O)c1ccccc1,inactive,inactive,inactive,inactive,inactive,inactive,inactive,inactive,inactive,inactive,inactive,inactive,inactive,inactive,inactive,,,,
CN(C)C(=O)Oc1cc(OC(=O)N(C)C)cc(C(O)CNC(C)(C)C)c1 (configuration not stated),inactive,inactive,inactive,inactive,inactive,inactive,inactive,,inactive,inactive,4.9 µM (active),inactive,,inactive,inactive,-1.43% (inactive),inactive,inactive,inactive
CCC(C(N)=O)N1CCCC1=O (configuration not stated),inactive,inactive,inactive,inactive,inactive,inactive,inactive,inactive,inactive,inactive,,inactive,inactive,inactive,inactive,4.65% (inactive),inactive,inactive,inactive
CCC(C)C(C)(COC(N)=O)COC(N)=O (configuration not stated),inactive,inactive,inactive,inactive,inactive,inactive,inactive,inactive,inactive,inactive,inactive,inactive,inactive,inactive,inactive,,,,
CCCC(C)(COC(N)=O)COC(N)=O,inactive,inactive,inactive,inactive,inactive,51.5 µM (active),inactive,inactive,inactive,inactive,inactive,33.7 µM (active),,inactive,inactive,-1.03% (inactive),inactive,inactive,
CCCOC(=O)Cc1ccc(OCC(=O)N(CC)CC)c(OC)c1,inactive,inactive,inactive,inactive,inactive,15 µM (active),inactive,inactive,inactive,inactive,inactive,inactive,inactive,inactive,inactive,,,,
NC(=O)OCCCc1ccccc1,inactive,inactive,inactive,inactive,inactive,inactive,inactive,inactive,,inactive,inactive,inactive,inactive,21.9 µM (active),inactive,-3.96% (inactive),inactive,inactive,
Cc1ccc(Cl)c(O)c1,inactive,inactive,inactive,inactive,inactive,inactive,inactive,inactive,inactive,inactive,inactive,inactive,,inactive,inactive,-0.916% (inactive),inactive,inactive,inactive
CCOC(=O)CC(SP(=S)(OC)OC)C(=O)OCC (configuration not stated),inactive,inactive,inactive,inactive,inactive,12.2 µM (active) and inactive,62.1 µM (active) and inactive,inactive,inactive,inactive,inactive,178 nM (active) and 436 nM (active),1.19 µM (active) and 1.38 µM (active),2.24 µM (active) and 1.62 µM (active),inactive,0.377% (inactive),inactive,inactive,
N#CN,inactive,inactive,inactive,inactive,inactive,inactive,inactive,,inactive,inactive,inactive,inactive,inactive,inactive,inactive,0.661% (inactive),inactive,inactive,inactive
CN1C(=O)COc2c(C(=O)NC3CN4CCC3CC4)cc(Cl)cc21 (configuration not stated),inactive,inactive,inactive,inactive,inactive,inactive,38.9 µM (active),,,inactive,,inactive,inactive,inactive,inactive,-0.408% (inactive),inactive,,
CCC1(c2ccccc2)CCC(=O)NC1=O (configuration not stated),inactive,inactive,inactive,inactive,inactive,inactive,inactive,inactive,inactive,inactive,inactive,38.9 µM (active),,inactive,inactive,-0.631% (inactive),inactive,,inactive
CCC1(c2ccccc2)C(=O)N(COC)C(=O)N(COC)C1=O,inactive,inactive,inactive,inactive,inactive,inactive,inactive,inactive,,inactive,inactive,6.92 µM (active),,inactive,inactive,3% (inactive),10 µM (active),,
COc1cc(CCN)cc(OC)c1OC,inactive,inactive,inactive,inactive,inactive,inactive,inactive,inactive,inactive,inactive,inactive,inactive,inactive,38.7 µM (active),inactive,,,,
CCC1(c2cccc(O)c2)CCCCN(C)C1 (configuration not stated),inactive,inactive,inactive,inactive,inactive,inactive,,,,,,inactive,,inactive,inactive,-1.16% (inactive),inactive,inactive,inactive
